Experimental data published in the supplement of paper PMC10849652.
Of roughly 8,800 targets only a part is listed; those with a hit were picked by preference. About 0.5% of all pairs of compound and target were hits. A number with no mark means an inactive call.

What follows are targets tested with C1=CC=C2C(=C1)C3=NNC4=CC=CC(=C43)C2=O (assay: log2 fold change, soluble protein after heating vs DMSO (PISA); higher = thermal stabilisation; K562 lysate, 10 uM; active = over 0.2 and 3.5 SD of the protein, either way, in both replicates (recomputed)).
Summary of the method: (§1)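 Following dounce homogenisation of K562 pellets in PBS pH 7.4 with 1 mM MgCl2, crude extract at 1 mg/mL protein was incubated for 30 min with 10 μM compound. Aliquots were then heated for 3 min over 48°C-58°C and pooled, NP-40 was added to 0.5% at 4°C, and soluble protein was recovered as the supernatant at 21,000xg for 90 min. Channel-sum-equalised TMTpro 16plex LC-MS/MS quantified this protein. Each value, from duplicates, is a log-two fold change in thermal stability relative to solvent controls.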

UniProt Q96DG6, sequence (Q96DG6 whole entry, looked up): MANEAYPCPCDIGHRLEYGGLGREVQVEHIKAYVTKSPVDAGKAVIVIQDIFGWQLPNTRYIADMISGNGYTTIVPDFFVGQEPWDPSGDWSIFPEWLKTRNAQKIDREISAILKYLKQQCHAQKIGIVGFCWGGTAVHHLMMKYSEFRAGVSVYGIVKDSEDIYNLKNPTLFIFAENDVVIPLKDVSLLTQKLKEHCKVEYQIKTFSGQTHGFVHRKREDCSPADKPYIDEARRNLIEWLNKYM
UniProt Q6UWP2, sequence (Q6UWP2 whole entry, looked up): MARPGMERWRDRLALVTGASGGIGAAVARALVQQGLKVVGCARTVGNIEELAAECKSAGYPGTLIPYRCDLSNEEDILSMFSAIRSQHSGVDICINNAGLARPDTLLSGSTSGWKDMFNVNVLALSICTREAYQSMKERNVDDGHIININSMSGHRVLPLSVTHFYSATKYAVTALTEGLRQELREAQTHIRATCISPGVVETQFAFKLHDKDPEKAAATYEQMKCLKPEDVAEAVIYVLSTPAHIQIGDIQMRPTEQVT
UniProt Q8TB03, sequence (Q8TB03 whole entry, looked up): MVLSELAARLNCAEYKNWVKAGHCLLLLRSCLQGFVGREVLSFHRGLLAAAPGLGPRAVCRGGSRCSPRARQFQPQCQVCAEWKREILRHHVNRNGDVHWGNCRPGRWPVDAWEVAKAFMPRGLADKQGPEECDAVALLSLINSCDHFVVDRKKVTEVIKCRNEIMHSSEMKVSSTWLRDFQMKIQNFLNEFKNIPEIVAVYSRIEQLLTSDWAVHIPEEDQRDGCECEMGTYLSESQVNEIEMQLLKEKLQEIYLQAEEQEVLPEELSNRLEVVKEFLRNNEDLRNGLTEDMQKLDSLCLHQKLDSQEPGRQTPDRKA
UniProt P51790, sequence (P51790 whole entry, looked up): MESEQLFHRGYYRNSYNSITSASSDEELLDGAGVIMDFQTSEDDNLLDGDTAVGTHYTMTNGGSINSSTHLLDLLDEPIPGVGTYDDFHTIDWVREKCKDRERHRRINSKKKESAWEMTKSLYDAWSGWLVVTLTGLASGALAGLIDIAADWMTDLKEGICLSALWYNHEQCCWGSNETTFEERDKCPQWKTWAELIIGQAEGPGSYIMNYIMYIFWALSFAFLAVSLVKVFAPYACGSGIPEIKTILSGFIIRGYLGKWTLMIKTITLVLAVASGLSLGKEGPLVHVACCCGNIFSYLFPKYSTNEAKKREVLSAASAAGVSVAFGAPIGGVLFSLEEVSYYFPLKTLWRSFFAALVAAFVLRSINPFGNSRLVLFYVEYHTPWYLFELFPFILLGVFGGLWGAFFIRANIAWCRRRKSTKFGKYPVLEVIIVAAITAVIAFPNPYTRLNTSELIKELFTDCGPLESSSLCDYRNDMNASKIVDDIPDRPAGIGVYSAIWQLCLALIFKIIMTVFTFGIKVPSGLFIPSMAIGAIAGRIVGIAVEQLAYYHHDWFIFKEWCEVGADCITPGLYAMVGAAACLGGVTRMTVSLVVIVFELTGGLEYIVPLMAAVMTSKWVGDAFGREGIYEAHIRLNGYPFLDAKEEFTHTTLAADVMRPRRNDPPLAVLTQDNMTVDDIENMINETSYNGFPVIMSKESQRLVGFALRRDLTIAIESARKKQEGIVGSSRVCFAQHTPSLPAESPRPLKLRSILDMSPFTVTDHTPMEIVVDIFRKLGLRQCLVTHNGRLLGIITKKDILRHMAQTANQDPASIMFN
UniProt Q96LJ7, sequence (Q96LJ7 whole entry, looked up): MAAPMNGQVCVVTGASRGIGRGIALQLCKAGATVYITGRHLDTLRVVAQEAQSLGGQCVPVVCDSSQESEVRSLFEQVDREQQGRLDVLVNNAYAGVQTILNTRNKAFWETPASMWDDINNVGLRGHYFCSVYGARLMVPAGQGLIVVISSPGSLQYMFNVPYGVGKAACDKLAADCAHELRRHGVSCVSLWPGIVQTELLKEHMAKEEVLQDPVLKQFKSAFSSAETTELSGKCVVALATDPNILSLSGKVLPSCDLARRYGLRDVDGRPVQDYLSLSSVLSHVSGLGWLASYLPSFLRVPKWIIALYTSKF
UniProt Q14019, sequence (Q14019 whole entry, looked up): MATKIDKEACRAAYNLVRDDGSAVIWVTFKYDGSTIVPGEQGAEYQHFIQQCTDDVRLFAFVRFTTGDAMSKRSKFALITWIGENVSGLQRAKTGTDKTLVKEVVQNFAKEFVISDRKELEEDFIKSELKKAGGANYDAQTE
UniProt P50416, sequence (P50416 whole entry, looked up): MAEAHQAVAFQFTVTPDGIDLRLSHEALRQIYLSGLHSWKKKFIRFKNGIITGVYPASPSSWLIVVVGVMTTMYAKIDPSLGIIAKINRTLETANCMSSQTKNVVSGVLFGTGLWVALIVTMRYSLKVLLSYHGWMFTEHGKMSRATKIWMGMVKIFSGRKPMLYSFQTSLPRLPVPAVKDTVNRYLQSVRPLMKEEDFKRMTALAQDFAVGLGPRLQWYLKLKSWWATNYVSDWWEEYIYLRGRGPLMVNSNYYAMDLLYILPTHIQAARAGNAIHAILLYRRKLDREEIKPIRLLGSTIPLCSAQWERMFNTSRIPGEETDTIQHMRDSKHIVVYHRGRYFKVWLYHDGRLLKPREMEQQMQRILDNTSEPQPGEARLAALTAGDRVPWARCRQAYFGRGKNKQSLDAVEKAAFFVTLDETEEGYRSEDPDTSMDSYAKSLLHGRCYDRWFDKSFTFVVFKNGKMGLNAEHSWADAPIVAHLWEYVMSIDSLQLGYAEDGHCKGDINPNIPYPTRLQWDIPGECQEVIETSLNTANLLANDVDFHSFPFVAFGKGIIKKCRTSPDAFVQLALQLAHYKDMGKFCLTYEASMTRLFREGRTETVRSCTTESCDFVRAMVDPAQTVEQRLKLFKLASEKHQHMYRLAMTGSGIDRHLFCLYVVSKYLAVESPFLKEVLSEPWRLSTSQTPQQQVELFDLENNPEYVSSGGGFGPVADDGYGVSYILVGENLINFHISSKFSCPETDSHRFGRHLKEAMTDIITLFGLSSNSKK
UniProt Q6PJW8, sequence (Q6PJW8 whole entry, looked up): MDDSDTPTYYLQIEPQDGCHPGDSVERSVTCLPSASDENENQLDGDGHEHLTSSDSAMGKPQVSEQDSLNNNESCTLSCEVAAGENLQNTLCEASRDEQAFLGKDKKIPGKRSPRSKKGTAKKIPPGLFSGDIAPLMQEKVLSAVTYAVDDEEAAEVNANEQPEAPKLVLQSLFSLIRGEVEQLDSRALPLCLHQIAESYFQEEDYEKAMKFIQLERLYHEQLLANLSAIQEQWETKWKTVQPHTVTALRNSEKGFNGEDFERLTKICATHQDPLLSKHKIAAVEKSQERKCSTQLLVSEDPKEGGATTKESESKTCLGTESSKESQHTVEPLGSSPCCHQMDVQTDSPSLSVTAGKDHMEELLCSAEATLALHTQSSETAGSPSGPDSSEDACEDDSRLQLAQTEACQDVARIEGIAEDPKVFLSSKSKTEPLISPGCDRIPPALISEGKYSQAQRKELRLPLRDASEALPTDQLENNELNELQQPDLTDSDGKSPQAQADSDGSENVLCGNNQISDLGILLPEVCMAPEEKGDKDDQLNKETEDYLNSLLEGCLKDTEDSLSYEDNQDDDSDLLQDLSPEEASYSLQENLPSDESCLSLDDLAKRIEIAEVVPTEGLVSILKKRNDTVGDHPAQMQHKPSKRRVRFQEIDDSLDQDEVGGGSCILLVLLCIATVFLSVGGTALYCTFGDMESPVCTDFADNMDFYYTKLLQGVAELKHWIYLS
UniProt P83436, sequence (P83436 whole entry, looked up): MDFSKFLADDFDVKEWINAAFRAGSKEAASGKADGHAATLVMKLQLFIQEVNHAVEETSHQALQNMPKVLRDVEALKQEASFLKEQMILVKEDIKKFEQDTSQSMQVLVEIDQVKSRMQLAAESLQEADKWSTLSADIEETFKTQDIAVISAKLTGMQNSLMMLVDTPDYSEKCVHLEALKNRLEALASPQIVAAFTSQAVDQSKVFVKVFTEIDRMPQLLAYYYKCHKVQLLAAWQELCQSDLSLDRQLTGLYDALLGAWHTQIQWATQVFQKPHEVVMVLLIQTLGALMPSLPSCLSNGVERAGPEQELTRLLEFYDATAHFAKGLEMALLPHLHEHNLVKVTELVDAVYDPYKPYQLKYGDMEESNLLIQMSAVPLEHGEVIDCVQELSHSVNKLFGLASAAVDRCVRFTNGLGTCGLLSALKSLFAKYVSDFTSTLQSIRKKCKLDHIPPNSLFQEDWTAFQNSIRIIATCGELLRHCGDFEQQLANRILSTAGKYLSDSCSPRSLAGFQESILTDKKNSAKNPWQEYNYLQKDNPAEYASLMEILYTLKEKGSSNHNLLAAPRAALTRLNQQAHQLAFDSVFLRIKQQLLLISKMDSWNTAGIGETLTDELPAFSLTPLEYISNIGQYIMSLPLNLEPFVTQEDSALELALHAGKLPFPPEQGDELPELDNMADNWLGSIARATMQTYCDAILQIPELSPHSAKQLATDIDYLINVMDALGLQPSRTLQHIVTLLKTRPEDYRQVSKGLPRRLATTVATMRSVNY
UniProt P00374, sequence (P00374 whole entry, looked up): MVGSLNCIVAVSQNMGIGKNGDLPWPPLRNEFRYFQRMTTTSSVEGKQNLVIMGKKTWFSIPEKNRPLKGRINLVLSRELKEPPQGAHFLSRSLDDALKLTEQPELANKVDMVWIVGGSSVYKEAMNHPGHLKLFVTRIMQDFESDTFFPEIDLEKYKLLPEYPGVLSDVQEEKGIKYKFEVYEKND
UniProt Q99828, sequence (Q99828 whole entry, looked up): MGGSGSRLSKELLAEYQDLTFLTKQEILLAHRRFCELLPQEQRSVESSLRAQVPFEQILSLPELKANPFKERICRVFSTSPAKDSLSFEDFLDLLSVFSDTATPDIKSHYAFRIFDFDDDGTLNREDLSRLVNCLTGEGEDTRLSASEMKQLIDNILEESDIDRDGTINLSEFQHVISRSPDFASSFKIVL
UniProt Q8WUH1, sequence (Q8WUH1 whole entry, looked up): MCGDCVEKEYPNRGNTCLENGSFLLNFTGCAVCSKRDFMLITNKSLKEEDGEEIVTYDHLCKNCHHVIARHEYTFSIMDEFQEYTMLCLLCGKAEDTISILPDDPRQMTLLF

Row | Target | log2 fold change
1 | CLCN3 (UniProt P51790) | 0.084
2 | DHRS11 (UniProt Q6UWP2) | -0.008
3 | COTL1 (UniProt Q14019) | 0.004
4 | CMBL (UniProt Q96DG6) | 0.045
5 | CPT1A (UniProt P50416) | 0.011
6 | DHRS1 (UniProt Q96LJ7) | 0.05
7 | COG7 (UniProt P83436) | -0.037
8 | CXorf38 (UniProt Q8TB03) | 0.012
9 | CNST (UniProt Q6PJW8) | -0.054
10 | CUX1 isoform 3 (UniProt P39880) | 0.003
11 | DHFR (UniProt P00374) | -0.01

What follows are targets tested with C1CCN(C1)C(=O)NC2=CC=CC(=C2)NC3=NC=C(C(=N3)NCCC4=CN=CN4)Br in the same assay as above.
Summary of the method: as §1

Row | Target | log2 fold change
12 | CIB1 (UniProt Q99828) | 0.045
13 | COL6A5 (UniProt A8TX70) | 0.014
14 | DFFB (UniProt O76075) | 0.013
15 | CSNK1G3 (UniProt Q9Y6M4) | 0.018
16 | DNM2 (UniProt P50570) | -0.022
17 | COPZ1 isoform 4 (UniProt P61923) | -0.08
18 | DPH5 isoform 5 (UniProt Q9H2P9) | -0.027
19 | COQ9 (UniProt O75208) | -0.02
20 | DLD (UniProt P09622) | 0.008
21 | CLP1 (UniProt Q92989) | -0.024
22 | DMAC2L (UniProt Q99766) | -0.068
23 | DOCK10 (UniProt Q96BY6) | -0.064
24 | CIAO2A (UniProt Q9H5X1) | 0.04
25 | DNAJC1 (UniProt Q96KC8) | -0.011
26 | DIAPH3 (UniProt Q9NSV4) | -0.04
27 | CNP (UniProt P09543) | -0.016
28 | CHURC1 isoform 2 (UniProt Q8WUH1) | -0.017

Row | Target | log2 fold change
29 | CYCS (UniProt P99999) | 0.011
30 | CSNK2B (UniProt P67870) | 0.145
31 | DOCK8 (UniProt Q8NF50) | 0.04
32 | CRABP2 (UniProt P29373) | 0.399 (active)
33 | DENND6A (UniProt Q8IWF6) | 0.029
34 | CHMP4A isoform 2 (UniProt Q9BY43) | 0.014
35 | CLCN3 (UniProt P51790) | -0.043
36 | DHRS11 (UniProt Q6UWP2) | -0.041
37 | COTL1 (UniProt Q14019) | 0.022
38 | CMBL (UniProt Q96DG6) | 0.006
39 | CPT1A (UniProt P50416) | -0.036
40 | DHRS1 (UniProt Q96LJ7) | -0.052
41 | COG7 (UniProt P83436) | -0.022
42 | CXorf38 (UniProt Q8TB03) | -0.058
43 | CNST (UniProt Q6PJW8) | -0.022
44 | CUX1 isoform 3 (UniProt P39880) | -0.004
45 | DHFR (UniProt P00374) | 0.034

These targets were tested with C1CN(CCC1(CC2=CC=C(C=C2)Cl)N)C3=NC=NC4=C3C=CN4 in the same assay as above.
Summary of the method: as §1

Row | Target | log2 fold change
46 | CIB1 (UniProt Q99828) | 0.073
47 | COL6A5 (UniProt A8TX70) | -0.052
48 | DFFB (UniProt O76075) | -0.019
49 | CSNK1G3 (UniProt Q9Y6M4) | 0.079
50 | DNM2 (UniProt P50570) | -0.008
51 | COPZ1 isoform 4 (UniProt P61923) | -0.028
52 | DPH5 isoform 5 (UniProt Q9H2P9) | 0.027
53 | COQ9 (UniProt O75208) | 0.029
54 | DLD (UniProt P09622) | 0.006
55 | CLP1 (UniProt Q92989) | -0.033
56 | DMAC2L (UniProt Q99766) | 0.027
57 | DOCK10 (UniProt Q96BY6) | -0.028
58 | CIAO2A (UniProt Q9H5X1) | 0.009
59 | DNAJC1 (UniProt Q96KC8) | 0.017
60 | DIAPH3 (UniProt Q9NSV4) | -0.082
61 | CNP (UniProt P09543) | 0
62 | CHURC1 isoform 2 (UniProt Q8WUH1) | 0.058

Row | Target | log2 fold change
63 | CYCS (UniProt P99999) | 0.002
64 | CSNK2B (UniProt P67870) | 0.041
65 | DOCK8 (UniProt Q8NF50) | -0.021
66 | CRABP2 (UniProt P29373) | 0.309
67 | DENND6A (UniProt Q8IWF6) | 0.083
68 | CHMP4A isoform 2 (UniProt Q9BY43) | -0.007
69 | CLCN3 (UniProt P51790) | -0.117
70 | DHRS11 (UniProt Q6UWP2) | 0.042
71 | COTL1 (UniProt Q14019) | 0.008
72 | CMBL (UniProt Q96DG6) | -0.002
73 | CPT1A (UniProt P50416) | 0.024
74 | DHRS1 (UniProt Q96LJ7) | 0.105
75 | COG7 (UniProt P83436) | 0.05
76 | CXorf38 (UniProt Q8TB03) | -0.031
77 | CNST (UniProt Q6PJW8) | 0.036
78 | CUX1 isoform 3 (UniProt P39880) | 0.07
79 | DHFR (UniProt P00374) | 0.019
